Measured values published in PubChem BioAssay AID2100 (National Center for Advancing Translational Sciences (NCATS), 2009).
In all, about 300,000 compounds went through this assay and about 1,200 (0.4%) were called active. Where a call stands in place of a potency, no number is given. About 3% were inconclusive and are not listed. This is one part of a sample in which actives are shown more often than they occur. Calls follow the shape of the dose curve; as a rule, active = well fitted inhibition curve with a large enough effect; inconclusive = small, poorly fitted or top-dose-only effect, or another doubt; inactive = no such curve, though single readings can be large or run the other way.
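Also: the screen sought inhibitors and activators.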
Potency is read from the fitted curve at half-maximal effect.

Each molecule was assayed against Lysosomal alpha-glucosidase (Homo sapiens) (UniProt P10253) (assay: qHTS Assay for Inhibitors and Activators of Human alpha-Glucosidase Cleavage of Glycogen). Conditions: recombinant GAA, glycogen substrate, Amplex Red glucose oxidase fluorescence; series mostly up to 76.3 µM.
In short: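 Natural-substrate format: glycogen cleavage by 4 nM human enzyme, glucose read by Amplex Red coupling (Ex 573, Em 610 nm). Normalized to enzyme and no-enzyme controls.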
For `CC(=O)C1(C)N(O)C(C)(C)C(c2cccs2)=[N+]1[O-]` (centres undefined), the Potency was “inactive”.
With `Cc1ccc(C)n1-c1nnc(N2CCC(C(=O)NCc3ccc(F)cc3)CC2)s1` the Potency was “inactive”.
`COc1ccccc1-c1nc(SC)n[nH]1` was tested, and the Potency was “inactive”.
With `O=c1[nH]c(=S)[nH]c2[nH]c(=S)[nH]c12` the Potency was 39.8 µM (active).
`CCOc1ccc(N(CC)S(=O)(=O)N2CCCC(C(=O)NCc3ccc(Cl)cc3)C2)cc1` (centres undefined) was tested, and the Potency was “inactive”.
`O=C(CN1CCOCC1)Nc1ccccc1` was tested, and the Potency was “inactive”.
With `CCOC(=O)c1c(NC(=O)/C(C#N)=C/c2ccccc2)sc2c1CCC2` the Potency was “inactive”.
For `CCOC(=O)c1c(/N=C/c2cc(C)ccc2O)sc2c1CCC2`, the Potency was 10 µM (active).
With `CCOc1ccc(CNC(=O)C2CCCN(S(=O)(=O)N(CC)c3ccc(OCC)cc3)C2)cc1` (centres undefined) the Potency was “inactive”.
`C=CCNC(=S)NNc1ncnc2sc3c(c12)CC(C)(C)OC3` was tested, and the Potency was 11.2 µM (active).
With `N#C/C=C\Oc1ccc(Cl)cc1N` the Potency was 9.92 µM (active).
In the case of `COc1ccc(NC(=O)NC(C)c2c(-n3cccc3)sc(C)c2C)cc1OC` (centres undefined), the Potency is reported as “inactive”.
In the case of `CCn1c2ccccc2c2cc(NC(=O)COC(=O)c3ccccc3Br)ccc21`, the Potency is reported as “inactive”.
`Nc1ccc(-c2nnc(-c3ccccc3)o2)cc1` was tested, and the Potency was “inactive”.
`O=C(Nc1ccc2nc(SCCOc3ccccc3)sc2c1)c1ccco1` was tested, and the Potency was “inactive”.
With `Cc1ccc(Cn2c(CCCNC(=O)C3CCCCC3)nc3ccccc32)cc1` the Potency was “inactive”.
`Cc1cccc(C(=O)NCCc2nc3ccccc3n2Cc2ccccc2Cl)c1` was tested, and the Potency was “inactive”.
In the case of `CCN1C(=O)c2cccc3c(S(=O)(=O)Nc4ccccc4O)ccc1c23`, the Potency is reported as “inactive”.
For `COc1ccc(CNC(=O)COCc2cc(-c3cccs3)on2)cc1OC`, the Potency was “inactive”.
`O=C(CNC(=O)C1COc2ccccc2O1)N/N=C/c1cc(Br)c(O)c(Br)c1` (centres undefined) was tested, and the Potency was “inactive”.
For `Cc1cc(C)c2c(-n3cccc3)c(C(=O)NNS(=O)(=O)c3ccc(F)cc3)sc2n1`, the Potency was 31.6 µM (active).
In the case of `CCc1nn(CC(=O)N2CCN(c3ccc(Cl)cc3)CC2)c(=O)c2cc3occc3n12`, the Potency is reported as “inactive”.
For `CC/C(C)=N/Nc1nc2sc3c(c2c(=O)[nH]1)CC(C)(C)OC3`, the Potency was “inactive”.
`CC(C)C1N=C2c3ccccc3N=C(SCC(=O)c3ccc(O)c(O)c3)N2C1=O` (centres undefined) was tested, and the Potency was 12.5 µM (active).
With `NS(=O)(=O)c1ccc(Nc2nc(-c3ccccc3)cs2)cc1` the Potency was “inactive”.
With `COc1ccc(-c2cn3nc(N4CCCC(C(=O)NCCCOC(C)C)C4)sc3n2)cc1` (centres undefined) the Potency was “inactive”.
In the case of `CC1=Nc2cc(C(=O)N3CCC(C)CC3)ccc2Sc2ccc(Cl)cc21`, the Potency is reported as “inactive”.
In the case of `CC(=O)N1CCN(c2ccc(NCc3ccc(C(C)C)cc3)cc2)CC1`, the Potency is reported as 31.6 µM (active).
For `CCCn1c2ccccc2c2cnn(CC(=O)NCC3CCN(Cc4ccc(C)cc4)CC3)c(=O)c21`, the Potency was “inactive”.
With `Cc1cccc(OCC(=O)N(Cc2ccc(C(C)C)cc2)Cc2ccco2)c1C` the Potency was “inactive”.
With `Cc1ccc(-c2cc(N)n(Cc3cccc(Cl)c3)n2)cc1` the Potency was “inactive”.
`O=C(O)C1CCN(c2ccc([N+](=O)[O-])cc2[N+](=O)[O-])CC1` was tested, and the Potency was “inactive”.
In the case of `CCc1cccc(NC(=O)CN(C)S(=O)(=O)c2ccc3[nH]c4c(c3c2)CCCC4)c1`, the Potency is reported as “inactive”.
With `Cc1ccc(CCNC(=O)C2CCN(c3nnc(-n4cccc4CNc4ccc(C)cc4)s3)CC2)cc1` the Potency was “inactive”.
For `Cc1c(C)c2ccc(OCC(=O)N3CCC(C(=O)O)CC3)c(C)c2oc1=O`, the Potency was “inactive”.
`CCOc1ccc(N(CC)S(=O)(=O)N2CCCC(C(=O)NCc3ccc(SC)cc3)C2)cc1` (centres undefined) was tested, and the Potency was “inactive”.
With `COC(=O)c1cccc(Cn2nnc3sc4c(c3c2=O)CCC(C(C)(C)C)C4)c1` (centres undefined) the Potency was “inactive”.
With `COc1ccc(NC(=O)c2sc(N)nc2-c2ccccc2)cc1` the Potency was “inactive”.
`Cn1cnc([N+](=O)[O-])c1Sc1ccccc1` was tested, and the Potency was “inactive”.
For `O=[N+]([O-])c1ccc(N(CCO)Cc2ccccc2)c([N+](=O)[O-])c1`, the Potency was 10 µM (active).
`Cc1cccc(OCCSc2nc3ccccc3n2CC(=O)N2CCCCC2)c1C` was tested, and the Potency was “inactive”.
In the case of `CC(=O)c1ccc(NC(=O)Nc2ccc([N+](=O)[O-])cc2C)cc1`, the Potency is reported as “inactive”.
In the case of `Cn1c(=O)n(C)c2cc(CNc3ccc(N4CCOCC4)c(C(=O)O)c3)ccc21`, the Potency is reported as 9.92 µM (active).
In the case of `CC1CCN(c2nc3ccc(C(=O)N4CCN(c5ccccc5)CC4)cc3s2)CC1`, the Potency is reported as “inactive”.
With `CCN1C(=O)c2cccc3c(N)ccc1c23` the Potency was 28.2 µM (active).
For `COc1cc(OC)nc(NC(=O)CCl)n1`, the Potency was “inactive”.
For `Cc1cc(N/N=C/c2ccccc2F)c2ccccc2n1`, the Potency was “inactive”.
With `Cc1ccccc1CNC(=O)CCCn1nc(C)c2sc3ccccc3c2c1=O` the Potency was “inactive”.
In the case of `CCN(CC)c1ccc([N+](=O)[O-])cc1C(=O)O`, the Potency is reported as “inactive”.
With `Cc1cc(C(=O)NNS(=O)(=O)c2ccccc2C(F)(F)F)nn1C(C)(C)C` the Potency was “inactive”.
With `O=C(Nc1nc2c(s1)CCCC2)c1ccccc1F` the Potency was “inactive”.
In the case of `CC(=O)c1c(C)n(S(=O)(=O)c2ccc(Cl)cc2)c2ccc(NS(=O)(=O)c3ccc(Cl)cc3)cc12`, the Potency is reported as “inactive”.
With `COC(=O)c1cc2occc2n1Cc1nc(-c2ccc(C)cc2)oc1C` the Potency was “inactive”.
With `Cn1cnc([N+](=O)[O-])c1Nc1ccccc1O` the Potency was 7.88 µM (active).
With `CCN(CC)S(=O)(=O)c1nnc(NC(=O)COc2ccccc2Cl)s1` the Potency was “inactive”.
In the case of `CCOc1ccc(N(Cc2ccccc2)C(=O)c2nc(S(C)(=O)=O)ncc2Cl)cc1`, the Potency is reported as “inactive”.
With `Oc1ccc(/C=N/Nc2ccc(C(F)(F)F)cn2)cc1O` the Potency was 3.52 µM (active).
For `S=C(NCCc1ccccc1)N1CCCCC1`, the Potency was “inactive”.
In the case of `O=C(O)/C=C/C(=O)NNc1ccc([N+](=O)[O-])cc1`, the Potency is reported as 14 µM (active).
With `O=S(=O)(c1ccc(Br)cc1)c1nnn2c1nc(N1CCOCC1)c1sccc12` the Potency was “inactive”.
In the case of `Cc1ccc(Nc2nnc(SCc3ccccc3)s2)cc1`, the Potency is reported as “inactive”.
In the case of `O=C(Nc1ccc2nc(SCC(=O)N3CCCc4ccccc43)sc2c1)c1ccc(Cl)cc1`, the Potency is reported as “inactive”.
For `CCc1ccc(NC(=O)N2CCN(c3ccccc3)CC2)cc1`, the Potency was “inactive”.
For `Cc1cccc2nc(-c3ccc(Cl)s3)c(Nc3ccc4c(c3)OCCO4)n12`, the Potency was 7.94 µM (active).
`COc1ccc(-c2cc(C(F)(F)F)nc(SCC(=O)N(C)Cc3ccccc3)n2)cc1OC` was tested, and the Potency was “inactive”.
For `O=C(NNC(=O)c1ccc(Cl)cc1Cl)c1cccs1`, the Potency was “inactive”.
`O=S(=O)(NCCc1nnc2ccc(SCc3ccc(Cl)cc3Cl)nn12)c1ccccc1` was tested, and the Potency was “inactive”.
In the case of `CC1=C(C(=O)OCc2ccc(C)cc2)C(c2ccccc2Cl)CC(=O)N1` (centres undefined), the Potency is reported as “inactive”.
For `Cc1nn(C(C)C(=O)NCCc2ccccc2)c(=O)c2c1sc1ccccc12` (centres undefined), the Potency was “inactive”.
`Oc1ccccc1-c1nc2ccc(Cl)cn2c1Nc1ccc2c(c1)OCCO2` was tested, and the Potency was “inactive”.
`COc1ccc(NC(=O)N2CCC(Cc3ccccc3)CC2)cc1` was tested, and the Potency was “inactive”.
For `O=C(CN1CCN(c2ccccc2)CC1)Nc1ccc(F)cc1`, the Potency was “inactive”.
In the case of `CCn1c2ccccc2c2cc(NC(=O)CNC)ccc21`, the Potency is reported as “inactive”.
With `COc1ccc(CCNC(=O)c2cc(=O)c3c(C)cc(C)cc3o2)cc1OC` the Potency was “inactive”.
In the case of `CCS(=O)(=O)N1CCc2cc(C(=O)N3CCN(c4ccccc4OC)CC3)ccc21`, the Potency is reported as “inactive”.
`COc1cccc(NC(=O)CN2C(=O)c3ccccc3Sc3ncccc32)c1` was tested, and the Potency was “inactive”.
`Cc1cc2cc3c(N)[nH]nc3nc2cc1C` was tested, and the Potency was 8.91 µM (active).
For `COC(=O)c1cc(S(=O)(=O)N2CCN(c3cc(Cl)ccc3C)CC2)c[nH]1`, the Potency was “inactive”.
For `Cc1nnc(NCc2ccccc2)c2c1nnn2Cc1ccc(F)cc1`, the Potency was “inactive”.
`CCOc1ccc(N2CC(C)Cn3c2nc2c3c(=O)n(Cc3c(F)cccc3Cl)c(=O)n2C)cc1` (centres undefined) was tested, and the Potency was “inactive”.
For `COc1ccc(Cn2cc(C(=O)c3ccc(C)cc3)c(=O)c3cc(OC)c(OC)cc32)cc1`, the Potency was “inactive”.
With `COc1ccc(-c2csc(Nc3ccc(O)cc3)n2)cc1` the Potency was 11.2 µM (active).
`Cc1ccc(Cl)cc1NC(=O)/C(C#N)=C\c1cn(Cc2ccc(F)cc2)c2ccccc12` was tested, and the Potency was “inactive”.
With `Cc1ccc(Nc2ccccc2N)cc1` the Potency was 50.1 µM (active).
For `COc1ccc2c(Sc3ccc(C)cc3)c(C(=O)NC(C)c3ccccc3)[nH]c2c1` (centres undefined), the Potency was “inactive”.
For `COc1ccc(-c2csc(Cc3nc(O)cs3)n2)cc1`, the Potency was “inactive”.
For `CCCOc1ccc(C2c3c(-c4ccccc4O)n[nH]c3C(=O)N2Cc2cccnc2)cc1` (centres undefined), the Potency was “inactive”.
For `Cc1c(CC(=O)N2CCN(C(=O)C3COc4ccccc4O3)CC2)c(=O)oc2c(O)c(O)ccc12` (centres undefined), the Potency was 6.31 µM (active).
With `CCC(=O)N1CCc2cc(S(=O)(=O)NC(CC(C)C)C(=O)NCCc3cccc(C)c3)ccc21` (centres undefined) the Potency was “inactive”.
With `CCOC(=O)c1c(C)oc2ccc(N(C(=O)c3ccncc3)S(=O)(=O)c3ccc(CC)cc3)cc12` the Potency was “inactive”.
In the case of `CCC(C)(C)NC(=O)C1c2ccccc2Oc2ccccc21`, the Potency is reported as “inactive”.
With `CCS(=O)(=O)N1CCc2cc(C(=O)NCc3ccc(OC)cc3)ccc21` the Potency was “inactive”.
In the case of `O=C(CCc1ccccc1)NNC(=O)c1ccc(Br)cc1`, the Potency is reported as “inactive”.
With `COc1ccc(Cn2c(=O)n(-c3ccccc3C)c(=O)c3c4c(sc32)CN(C(C)=O)CC4)cc1` the Potency was “inactive”.
`Cc1ccc2nc(C)cc(N/N=C/c3ccc(F)cc3)c2c1` was tested, and the Potency was “inactive”.
With `COc1ccc(CNC(=O)c2ccc(NC(=O)N3CC4CCCN4c4ccccc43)cc2)cc1` (centres undefined) the Potency was 17.8 µM (active).
`CC(Nc1ccc(-c2nc(-c3ccco3)no2)cc1[N+](=O)[O-])c1ccccc1` (centres undefined) was tested, and the Potency was “inactive”.
`C/C(=N\O)C1(C)N(O)C(C)(C)C(c2ccc(Br)cc2)=[N+]1[O-]` (centres undefined) was tested, and the Potency was 6.26 µM (active).
In the case of `O=S(=O)(c1ccc(Cl)cc1)c1nnn2c1nc(NC1CCCC1)c1sccc12`, the Potency is reported as “inactive”.
`O=C(CS(=O)(=O)c1ccc(C(F)(F)F)cn1)NNC(=O)c1ccccc1` was tested, and the Potency was “inactive”.
In the case of `COc1ccccc1CNC(=O)c1ccc(NC(=O)N2CC(C)Sc3ccccc32)cc1` (centres undefined), the Potency is reported as “inactive”.
`COC(=O)c1sccc1NC(=O)CCC1CCCC1` was tested, and the Potency was “inactive”.
In the case of `Cc1c(Cl)cccc1NC(=O)C1CCCN(C(=O)c2cnn(-c3ccccc3)c2-n2cccc2)C1` (centres undefined), the Potency is reported as “inactive”.
In the case of `CCOC(=O)C(=CNNc1ccsc1C(=O)OC)C(=O)OCC`, the Potency is reported as 14 µM (active).
